Assay results published in PubChem BioAssay.
For part of these data: Entries with a potency or affinity are not part of this list. Calls of active or inactive are those of the source.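 The calls were made as follows, unless noted: active = compound raising the membrane signal above positive-control mean plus 3 SD in both repeats, and a primary screen hit; inactive = the rest.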

Tests used:
[1] = test system: TRPC4 beta (transient receptor potential cation channel C4), mouse; assay: activators of mouse TRPC4 channel, confirmation, cell-based, Fluo4 calcium, HEK293 TRPC4beta/mu-opioid, duplicates, 10 µM (AID 2426;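 active = fluorescence ratio normalized to control raised more than 50% in primary screen plus both repeat runs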); conditions: Fluo4 calcium fluorescence, at 10 µM; stronger effect = higher value
[2] = test system: transient receptor potential cation channel C4 beta (TRPC4), mouse; assay: activators of mouse TRPC4 channel, confirmation, cell-based, second round, Fluo4, HEK293 TRPC4beta/mu-opioid, 1 µM (AID 2461;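 active = primary screen active and over 50% activation in each of two duplicate runs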); conditions: Fluo4 calcium fluorescence, at 1 µM; stronger effect = higher value
[3] = test system: TRPC4 (transient receptor potential cation channel C4 beta), mouse; assay: positive allosteric modulators of mouse TRPC4, confirmation, cell-based, second round, Fluo-4, HEK293 TRPC4beta/mu-opioid, 1 µM (AID 2554;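 active = primary screen hit whose fluorescence ratio, in both repeats, exceeds the weak agonist control mean by 3 SD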); conditions: DAMGO EC20, Fluo-4 calcium flux, at 1 µM; stronger effect = higher value
[4] = test system: TRPC4 beta (transient receptor potential cation channel C4), mouse; assay: positive allosteric modulators of mouse TRPC4, confirmation, cell-based, Fluo-4, HEK293 TRPC4beta/mu-opioid (AID 2555;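 active = primary screen hit whose calcium fluorescence ratio, in both repeats, exceeds the weak agonist control mean by 3 SD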); conditions: DAMGO EC20, Fluo-4 calcium flux, at 10 µM; stronger effect = higher value
[5] = biological target: Short transient receptor potential channel 4 (Mus musculus) (UniProt Q9QUQ5); assay: inhibitors of mouse TRPC4 channel, confirmation, cell-based, Fluo4, HEK293 TRPC4beta/mu-opioid (AID 2636;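 active = calcium signal cut by more than 3 SD below the full-agonist control yet still positive, in both repeats and the earlier primary screen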); conditions: DAMGO, Fluo4 calcium flux, at 10 µM; stronger effect = higher value
[6] = biological target: Short transient receptor potential channel 4 (Mus musculus) (UniProt Q9QUQ5); assay: inhibitors of mouse TRPC4 channel, confirmation, cell-based, second round, Fluo4, HEK293 TRPC4beta/mu-opioid, 1 µM (AID 2637;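 active = calcium signal ratio cut to more than 3 SD under the fully stimulated control mean yet still positive, in both repeats and the primary screen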); conditions: Fluo4 calcium flux, DAMGO, at 1 µM; stronger effect = higher value
[7] = biological target: Short transient receptor potential channel 4 (Mus musculus) (UniProt Q9QUQ5); assay: mouse TRPC4 channel activators, dose response, cell-based, HEK293 TRPC4/mu-opioid, Fluo-4 calcium (AID 434937;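 active = primary screen activator hit with a dose response curve and TRPC4 channel activation at any tested dose; inactive = no activation, no dose response, or not a primary hit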)
[8] = biological target: Short transient receptor potential channel 4 (Mus musculus) (UniProt Q9QUQ5); assay: TRPC4 positive allosteric modulators, dose response, cell-based, HEK293 TRPC4/mu-opioid, Fluo-4 calcium, EC20 DAMGO (AID 434941;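 active = earlier screen potentiator hit that boosts the TRPC4 ion channel at some dose, with a dose response; inactive = no potentiation, no dose response, or not a prior hit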;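 also: calcium entry triggered by an EC20 dose of DAMGO at the co-expressed mu-opioid receptor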)
[9] = biological target: Short transient receptor potential channel 4 (Mus musculus) (UniProt Q9QUQ5); assay: mouse TRPC4 channel inhibitors, dose response, cell-based, HEK293 TRPC4/mu-opioid, Fluo-4 calcium (AID 434942;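 active = primary screen inhibitor hit that blocks the TRPC4 channel at some tested dose, yielding a dose curve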)
[10] = biological target: Short transient receptor potential channel 6 (Mus musculus) (UniProt Q61143); assay: inhibition of mouse TRPC6 channel, confirmation, selectivity assay for TRPC4 inhibitor project, cell-based, HEK293, membrane potential dye, duplicate (AID 434948;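 active = active in primary screen and both duplicates, each dropping signal beyond three positive-control SD with fluorescence still positive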); conditions: HEK293 TRPC6, membrane potential dye fluorescence, at 10 µM, stimulated with maximal-effect acetylcholine; stronger effect = higher value
[11] = biological target: Short transient receptor potential channel 6 (Mus musculus) (UniProt Q61143); assay: activation of mouse TRPC6 channel, confirmation, selectivity assay for TRPC4 activator project, cell-based, HEK293, membrane potential dye, duplicate (AID 434950;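 active = membrane potential signal rise above negative control mean plus 3 SD in both duplicates, also active in the earlier TRPC4 screen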;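 as to activation: 0% = buffer only wells and 100% = acetylcholine maximal-effect wells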); conditions: HEK293 TRPC6, membrane potential fluorescence, at 10 µM; stronger effect = higher value
[12] = biological target: Short transient receptor potential channel 6 (Mus musculus) (UniProt Q61143); assay: TRPC6 potentiation by TRPC4 potentiator hits, confirmation, selectivity assay for TRPC4 potentiator project, HEK293 cells, membrane potential dye, duplicate (AID 434952); conditions: HEK293 TRPC6, membrane potential dye fluorescence, at 10 µM, maximal acetylcholine added after compound; stronger effect = higher value
[13] = biological target: Short transient receptor potential channel 4 (Mus musculus) (UniProt Q9QUQ5); assay: calcium flux activators in TRPC4/5HT1a cells, counter-screen for TRPC4 activator project, cell-based, second counter screen, HEK293 TRPC4/5HT1a, Fluo-4 (AID 434977;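 active = calcium signal rise above buffer-control mean plus 5 SD in both duplicates, and also a hit in the primary screen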;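 as to activation: plate controls were assay buffer for no effect and maximal serotonin response for full effect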); conditions: Fluo-4 calcium flux, at 10 µM; stronger effect = higher value
[14] = calcium flux inhibitors in TRPC4/5HT1a cells, confirmation, counter-screen for TRPC4 inhibitor project, cell-based, second counter screen, HEK293 TRPC4/5HT1a, Fluo-4 (AID 434978;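 active = primary screen active whose calcium signal fell more than 3 SD beyond the full-serotonin control mean in both duplicate plates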;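 as to outcome: serotonin given first at submaximal then at maximal dose after compound preincubation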); conditions: Fluo-4 calcium flux, at 10 µM, serotonin added to trigger calcium flux; stronger effect = higher value
[15] = test system: TRPC4 (mouse), co-expressed with 5HT1a in HEK293; assay: calcium flux potentiators in TRPC4/5HT1a cells, confirmation, counter-screen for TRPC4 potentiator project, cell-based, second counter screen, HEK293 TRPC4/5HT1a, Fluo-4 (AID 434979;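 active = signal rise over 3 SD above mean of control wells given weak agonist, in both repeats and first screen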); conditions: Fluo-4 calcium flux, at 10 µM, serotonin added at its EC20 dose; stronger effect = higher value
[16] = calcium flux activation in mu-opioid HEK293 cells, confirmation, counter-screen for TRPC4 activator project, cell-based, HEK293 mu-opioid receptor line (AID 449723;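 active = hit in primary screen, with calcium signal over 5 SD above buffer well mean in both duplicates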;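 also: counter screen cells carry the mu-opioid receptor alone and lack TRPC4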); conditions: Fluo-4 calcium fluorescence, at 10 µM; stronger effect = higher value
[17] = calcium flux enhancement in mu-opioid HEK293 cells, confirmation, counter-screen for TRPC4 allosteric potentiator project, cell-based, HEK293 mu-opioid receptor line (AID 449724;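 active = calcium signal rise more than 3 SD above the low-dose agonist control mean, in both duplicate plates and the primary screen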); conditions: Fluo-4 calcium flux, at 10 µM, compound added before EC20 DAMGO stimulus; stronger effect = higher value

Short transient receptor potential channel 4 (Mus musculus), sequence (Q9QUQ5 whole entry, looked up): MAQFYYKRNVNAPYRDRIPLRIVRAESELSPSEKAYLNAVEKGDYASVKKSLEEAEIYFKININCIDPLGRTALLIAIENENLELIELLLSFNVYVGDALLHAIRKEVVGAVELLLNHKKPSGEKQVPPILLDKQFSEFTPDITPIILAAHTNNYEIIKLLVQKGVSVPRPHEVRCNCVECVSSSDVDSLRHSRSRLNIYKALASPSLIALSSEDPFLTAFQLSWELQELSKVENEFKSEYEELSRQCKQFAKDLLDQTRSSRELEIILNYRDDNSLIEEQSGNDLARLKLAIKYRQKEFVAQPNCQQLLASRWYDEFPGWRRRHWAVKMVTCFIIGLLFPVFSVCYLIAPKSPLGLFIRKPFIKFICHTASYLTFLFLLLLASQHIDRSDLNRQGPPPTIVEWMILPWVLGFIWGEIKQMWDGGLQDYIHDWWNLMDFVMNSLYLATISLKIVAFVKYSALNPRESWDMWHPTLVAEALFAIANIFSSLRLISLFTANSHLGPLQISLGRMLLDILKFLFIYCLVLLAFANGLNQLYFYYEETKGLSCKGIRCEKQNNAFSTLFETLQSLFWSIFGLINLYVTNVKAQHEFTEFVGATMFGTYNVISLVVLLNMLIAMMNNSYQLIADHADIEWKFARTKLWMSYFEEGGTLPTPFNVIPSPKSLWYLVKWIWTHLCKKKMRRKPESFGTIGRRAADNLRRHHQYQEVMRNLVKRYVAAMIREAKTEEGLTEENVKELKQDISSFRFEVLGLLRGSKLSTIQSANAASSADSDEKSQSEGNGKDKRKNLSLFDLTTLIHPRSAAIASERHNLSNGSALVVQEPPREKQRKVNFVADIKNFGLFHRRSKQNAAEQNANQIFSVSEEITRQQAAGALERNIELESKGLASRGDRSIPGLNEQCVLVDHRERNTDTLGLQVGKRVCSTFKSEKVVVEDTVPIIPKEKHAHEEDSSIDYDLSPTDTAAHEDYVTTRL
Short transient receptor potential channel 6 (Mus musculus), sequence (Q61143 whole entry, looked up): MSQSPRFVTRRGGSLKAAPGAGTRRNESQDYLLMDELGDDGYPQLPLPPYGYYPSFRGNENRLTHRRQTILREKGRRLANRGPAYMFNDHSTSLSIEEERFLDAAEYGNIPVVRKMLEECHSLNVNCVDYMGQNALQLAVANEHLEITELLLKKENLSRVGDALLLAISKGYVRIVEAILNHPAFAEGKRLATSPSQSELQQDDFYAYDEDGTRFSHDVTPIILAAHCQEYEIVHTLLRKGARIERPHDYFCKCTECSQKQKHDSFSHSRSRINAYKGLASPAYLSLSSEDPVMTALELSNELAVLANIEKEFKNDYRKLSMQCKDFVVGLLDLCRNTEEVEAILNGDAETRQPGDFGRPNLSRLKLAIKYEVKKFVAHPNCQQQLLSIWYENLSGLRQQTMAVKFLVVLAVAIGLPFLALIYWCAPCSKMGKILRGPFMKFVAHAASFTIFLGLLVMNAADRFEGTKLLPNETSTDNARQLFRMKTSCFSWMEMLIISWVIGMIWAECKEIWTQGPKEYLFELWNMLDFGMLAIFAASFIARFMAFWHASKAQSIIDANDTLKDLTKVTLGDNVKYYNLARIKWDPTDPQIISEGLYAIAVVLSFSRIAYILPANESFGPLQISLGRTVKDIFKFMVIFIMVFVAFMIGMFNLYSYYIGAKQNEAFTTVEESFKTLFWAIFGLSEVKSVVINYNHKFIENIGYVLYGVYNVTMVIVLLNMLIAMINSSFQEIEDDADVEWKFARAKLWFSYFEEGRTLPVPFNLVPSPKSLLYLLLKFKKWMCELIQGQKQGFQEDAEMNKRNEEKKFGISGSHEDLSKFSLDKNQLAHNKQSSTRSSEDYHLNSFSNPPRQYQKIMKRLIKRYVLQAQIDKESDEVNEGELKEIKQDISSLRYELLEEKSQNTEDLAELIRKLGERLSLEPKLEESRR

Cc1cccc(OCCn2c(=O)sc3ccccc32)c1
inactive: outcome [1] | outcome [2] | outcome [3] | outcome [4] | outcome [5] | outcome [6] | outcome [7] | outcome [8] | outcome [9] | outcome [10] | outcome [11] | outcome [12] | outcome [13] | outcome [14] | outcome [15] | outcome [16] | outcome [17]

Cc1ccc(CC(=O)NCC(c2ccco2)N(C)C)cc1C (stereo not given)
inactive: outcome [1] | outcome [2] | outcome [3] | outcome [4] | outcome [5] | outcome [6] | outcome [7] | outcome [8] | outcome [9] | outcome [10] | outcome [11] | outcome [12] | outcome [13] | outcome [14] | outcome [15] | outcome [16] | outcome [17]

CCOC(=O)c1c(C)oc2ccc(O)c(CN3CCCCC3)c12
inactive: outcome [1] | outcome [2] | outcome [3] | outcome [4] | outcome [5] | outcome [6] | outcome [7] | outcome [8] | outcome [9] | outcome [10] | outcome [11] | outcome [12] | outcome [13] | outcome [14] | outcome [15] | outcome [16] | outcome [17]

CC(C)(C)n1cnc2cc(NCc3ccc(Br)cc3)ccc21
active: potentiation [15] 8.63%
inactive: outcome [1] | outcome [2] | outcome [3] | outcome [4] | outcome [5] | outcome [6] | outcome [7] | outcome [8] | outcome [9] | outcome [10] | outcome [11] | outcome [12] | outcome [13] | outcome [14] | outcome [16] | outcome [17]

CCOCCCn1cnc2c(c1=O)c1nc3ccccc3nc1n2-c1ccc(C)cc1
inactive: outcome [1] | outcome [2] | outcome [3] | outcome [4] | outcome [5] | outcome [6] | outcome [7] | outcome [8] | outcome [9] | outcome [10] | outcome [11] | outcome [12] | outcome [13] | outcome [14] | outcome [15] | outcome [16] | outcome [17]

CCN(CC)CCn1c(=N)n(CC(O)COc2cccc(C)c2)c2ccccc21 (stereo not given)
inactive: outcome [1] | outcome [2] | outcome [3] | outcome [4] | outcome [6] | outcome [7] | outcome [8] | outcome [9] | outcome [10] | outcome [11] | outcome [12] | outcome [13] | outcome [15] | outcome [16] | outcome [17]
active: inhibition [5] 88% | inhibition [14] 6.72%

CCN1CCN(Cc2nc3c(c(=O)[nH]c(=O)n3C)n2Cc2ccccc2Cl)CC1
active: potentiation [4] 12% | potentiation [15] 19%
inactive: outcome [1] | outcome [2] | outcome [3] | outcome [5] | outcome [6] | outcome [7] | outcome [8] | outcome [9] | outcome [10] | outcome [11] | outcome [12] | outcome [13] | outcome [14] | outcome [16] | outcome [17]

CCCN(CCC)CCCNC(=O)c1cc2c(=O)n(C)c3ccccc3c2n1C
inactive: outcome [1] | outcome [2] | outcome [4] | outcome [5] | outcome [6] | outcome [7] | outcome [8] | outcome [9] | outcome [10] | outcome [11] | outcome [12] | outcome [14] | outcome [16] | outcome [17]
active: potentiation [3] 23% | activation [13] 6.09% | potentiation [15] 23.1%

COc1cc(/C=C/C(=O)OCC(=O)Nc2c(C)n(C)n(-c3ccccc3)c2=O)ccc1OCC#N
active: activation [11] 39.5%
inactive: outcome [1] | outcome [2] | outcome [3] | outcome [4] | outcome [5] | outcome [6] | outcome [7] | outcome [8] | outcome [9] | outcome [10] | outcome [12] | outcome [13] | outcome [14] | outcome [15] | outcome [16] | outcome [17]

Cc1n[nH]c(C)c1Cc1c(F)cccc1Cl
inactive: outcome [1] | outcome [2] | outcome [3] | outcome [4] | outcome [6] | outcome [7] | outcome [8] | outcome [9] | outcome [10] | outcome [11] | outcome [12] | outcome [13] | outcome [14] | outcome [15] | outcome [16] | outcome [17]
active: inhibition [5] 94%

Cc1ccc(Nc2c(N)c(=O)oc3ccccc23)cc1
active: potentiation [15] 33%
inactive: outcome [1] | outcome [2] | outcome [3] | outcome [4] | outcome [5] | outcome [6] | outcome [7] | outcome [8] | outcome [9] | outcome [10] | outcome [11] | outcome [12] | outcome [13] | outcome [14] | outcome [16] | outcome [17]

CCOc1ccc(CN(C)CC(=O)NNC(=O)c2ccc(Cl)cc2)cc1OC
active: potentiation [3] 41% | potentiation [4] 22% | potentiation [15] 11%
inactive: outcome [1] | outcome [2] | outcome [5] | outcome [6] | outcome [7] | outcome [8] | outcome [9] | outcome [10] | outcome [11] | outcome [12] | outcome [13] | outcome [14] | outcome [16] | outcome [17]

CC(OC(=O)Cn1cnc2c1c(=O)n(C)c(=O)n2C)C(=O)Nc1ccc(Cl)cc1 (stereo not given)
inactive: outcome [1] | outcome [2] | outcome [3] | outcome [4] | outcome [5] | outcome [6] | outcome [7] | outcome [8] | outcome [9] | outcome [10] | outcome [11] | outcome [12] | outcome [13] | outcome [14] | outcome [15] | outcome [16] | outcome [17]

c1cnc(N2CCN(c3cnccn3)CC2)nc1
inactive: outcome [1] | outcome [2] | outcome [3] | outcome [4] | outcome [5] | outcome [6] | outcome [7] | outcome [8] | outcome [9] | outcome [10] | outcome [11] | outcome [12] | outcome [13] | outcome [14] | outcome [15] | outcome [16] | outcome [17]

CC(=NCCN1CCN(C(C)=C2C(=O)c3ccccc3C2=O)CC1)C1=C(O)CC(C)(C)CC1=O
inactive: outcome [1] | outcome [2] | outcome [3] | outcome [4] | outcome [5] | outcome [6] | outcome [7] | outcome [8] | outcome [9] | outcome [10] | outcome [11] | outcome [12] | outcome [13] | outcome [14] | outcome [15] | outcome [16] | outcome [17]
